PubChem BioAssay AID2314 (National Center for Advancing Translational Sciences (NCATS), 2010)
The campaign covered roughly 300,000 compounds. About 37,000 (12%) were called active. Rule as the data show it: active = max response mostly above about 13% (no sharp cut-off); inactive = mostly below about 14%. This excerpt belongs to a sample that is enriched for actives.

Assay: Cycloheximide Counterscreen for Small Molecule Inhibitors of Shiga Toxin; also: read at 38.3 µM for the half of the compounds with a filed dose; 0% is about no effect
Conditions: cell reporter, cycloheximide protein synthesis inhibition counterscreen; stronger effect = higher value

| SMILES | max response |
| --- | --- |
| Cc1nn(-c2ccccn2)c2c1C(c1ccncc1)C1=C(CC(C)(C)CC1=O)N2 (stereo not given) | -5.72% (inactive) |
| Cc1cc(C(=O)OCC(=O)Nc2nccs2)c2ccccc2n1 | -4.23% (inactive) |
| CCc1n[nH]c(=S)n1/N=C/c1c[nH]c2ccc(Br)cc12 | -1.29% (inactive) |
| Cc1cc2c(cc1S(=O)(=O)CCC(=O)NCc1ccccc1)OCC(=O)N2 | -1.02% (inactive) |
| CC(=O)NC(Cc1ccc(F)c(F)c1)C(=O)NC1CCN(c2nnnn2-c2ccccc2)CC1 (stereo not given) | -1.76% (inactive) |
| Cc1cccc(OCC(=O)NCCNC(=O)c2cccnc2)c1 | -6.99% (inactive) |
| COc1ccc(-c2onc(C)c2-c2ccc3c(c2)OCCO3)c(O)c1 | -1.9% (inactive) |
| Cc1cc(=O)oc2cc(OC(C)C(=O)NCCc3ccc(S(N)(=O)=O)cc3)ccc12 (stereo not given) | -2.25% (inactive) |
| COc1cc(OC)cc(C(=O)Nc2ccc(S(=O)(=O)Nc3cc(C)on3)cc2)c1 | -4.87% (inactive) |
| CCOC(=O)c1ccc(N/C(=N/S(=O)(=O)c2ccccc2)c2ccccc2)cc1 | 10.2% (inactive) |
| COc1cc2nc(CN(C)Cc3ccc(F)cc3)[nH]c(=O)c2cc1OC | -2.34% (inactive) |
| Cc1cc(-c2ccc(S(=O)(=O)N3CCN(c4cccc(C(F)(F)F)c4)CC3)s2)on1 | 1.18% (inactive) |
| O=C(Nc1ccc2sc3ccccc3c(=O)c2c1)c1ccccc1Cl | 40.4% (active) |
| CCOc1ccc(NC(=S)NC(=O)/C=C/c2ccc(OC)cc2)c([N+](=O)[O-])c1 | 9.22% (inactive) |
| Cn1c(CCc2ccccc2)nnc1SCC(N)=O | -1.26% (inactive) |
| Cc1nc2cc(-c3ccc(F)cc3)nn2c(N2CCOCC2)c1C | 16.4% (inactive) |
| COc1ccc(C2Nc3ccccc3C(=O)N2Cc2ccccc2)cc1Cn1nnc2ccccc21 (stereo not given) | -1.8% (inactive) |
| COc1ccc2cc1Oc1ccc(cc1)C[C@H]1c3cc(c(OC)cc3CCN1C)Oc1c(O)c(OC)cc3c1[C@H](C2)N(C)CC3 | -1.4% (inactive) |
| Cc1cc(=O)oc2cc(OCCC[n+]3ccccc3)ccc12 | 1.33% (inactive) |
| COc1ccc(OC)c(NC(=O)CSc2nc(-c3ccccc3)cc(=O)[nH]2)c1 | -6.47% (inactive) |
| O=C(CSc1cccc[n+]1[O-])c1ccc(-c2ccccc2)cc1 | 44.8% (active) |
| CCC1(CC)NC(=O)N(Cc2nc3ccccc3s2)C1=O | 19.8% (active) |

| SMILES | max response |
| --- | --- |
| COc1cccc(/C=C(/CC(=O)Nc2ccc(N3CCOCC3)cc2)c2nc3ccccc3s2)c1 | 50.5% (active) |
| COc1ccc(CN2CCn3ncc(C(=O)Nc4ccc(Cl)cc4Cl)c3C2=O)cc1 | -1.27% (inactive) |
| COc1ccc(CNC(=O)C(NS(=O)(=O)c2cccc3nsnc23)C(C)C)cc1 (stereo not given) | 2.57% (inactive) |
| C(=N\Nc1ccc2ccccc2n1)/c1ccc2c(c1)OCO2 | -3.9% (inactive) |
| CN(C)/C=C(/C(=O)c1ccc(Cl)cc1)S(=O)(=O)c1ccccc1 | 50.5% (active) |
| CCOC(=O)c1ccc(NC(=O)CSc2nnc(COc3ccccc3OC)n2C)cc1 | 4.99% (inactive) |
| COc1ccc(/C=N/NC(=O)C(C)N(c2ccc(OC)cc2)S(C)(=O)=O)cc1 (stereo not given) | -4.86% (inactive) |
| O=C(CN1CCOCC1)N1CCCc2c1c(=O)oc1ccc(OCc3ccccc3)cc21 | -7.12% (inactive) |
| Cc1cc(C)c(S(=O)(=O)N(C)CC(=O)NCC2CCCO2)c(C)c1 (stereo not given) | -2.82% (inactive) |
| O=C(/C=C/c1ccco1)NC(=S)Nc1ccccc1Br | 21% (active) |
| O=C(NCc1ccc(Cl)c(Cl)c1)c1cccnc1 | -2.41% (inactive) |
| COc1cccc(CC(=O)Nc2nc(-c3ccc(OC)c(OC)c3)cs2)c1 | -5.12% (inactive) |
| CCSc1ncc(Cl)c(C(=O)Nc2cc(C)ccc2C)n1 | -0.976% (inactive) |
| Cc1csc(NC(=O)Nc2ccccc2[N+](=O)[O-])n1 | 40.4% (active) |
| O=C(CCc1ccccc1F)N1CCN(c2ccccc2)CC1 | 0.391% (inactive) |
| CC(=O)N1c2ccc(S(=O)(=O)N3CCCC(C(=O)Nc4ccc(C)cc4C)C3)cc2CC1C (stereo not given) | -0.234% (inactive) |
| COc1ccc(CC(=O)Nc2ccc(-c3nnc(-c4ccccc4)o3)cc2)cc1 | 10.6% (active) |
| Cc1onc(-c2ccccc2Cl)c1C(=O)NCCn1ccc2ccccc21 | -2.37% (inactive) |
| Cc1nc2cc(NC(=O)Nc3cccc(F)c3)ccc2n1C | 23% (active) |
| COc1ccc2[nH]c3c(C)c4cc[n+](C)cc4c(C)c3c2c1 | -3.46% (inactive) |
| CC(=O)Nc1ccc(C(=O)C(Cc2ccccc2)N(C)C)cc1 (stereo not given) | 9.54% (inactive) |
| COc1cccc(C(=O)Nc2nnc(S(=O)(=O)N3CCOCC3)s2)c1 | -4.33% (inactive) |

| SMILES | max response |
| --- | --- |
| CC[n+]1c(C)n(-c2ccccc2)c2ccc(NC(C)=O)cc21 | 8.88% (inactive) |
| COc1ccccc1CNS(=O)(=O)c1ccc2c(c1)NC(=O)CS2 | 30.5% (inactive) |
| COc1ccccc1/C=C1\SC(=O)N(CCC(=O)N(C)C2CCS(=O)(=O)C2)C1=O (stereo not given) | 7.79% (inactive) |
| Cc1cccc(N(C)C(=O)CN2C(=O)COc3ccc(S(=O)(=O)N4CCCCCC4)cc32)c1 | -2.56% (inactive) |
| CCOCCCNC(=O)C(NC(=O)c1ccc(=O)[nH]c1)c1ccc(C)cc1 (stereo not given) | -5.76% (inactive) |
| O=S(=O)(Cc1nnnn1-c1ccccc1)c1ccccc1 | -0.262% (inactive) |
| O=C(O)CCCCc1nc2ccccc2s1 | 3.94% (inactive) |
| O=C(CN1C(=O)C2C3C=CC(C3)C2C1=O)Nc1nc(-c2ccccn2)cs1 (stereo not given) | -1.06% (inactive) |
| c1ccc(-c2cnc(CN3CCN(c4ccccc4)CC3)o2)cc1 | 7.72% (inactive) |
| CCNC(=O)N1c2ccccc2Sc2ccccc21 | -0.857% (inactive) |
| Cc1cc(C(=O)NCCCc2ccccc2)no1 | 13.1% (active) |
| COc1ccc(-c2cc3nc(C)c(CCC(=O)NC(C)CCc4ccco4)c(C)n3n2)c(OC)c1 (stereo not given) | 8.95% (inactive) |
| COc1cccc(CNC(=O)CCC2CCCN(C(=O)c3ccc(F)c(Cl)c3)C2)c1 (stereo not given) | 0.816% (inactive) |
| C=CCn1c(SCc2c(C(=O)OC)sc(N)c2C(=O)OC)nnc1-c1ccc(Cl)cc1 | -1.63% (inactive) |
| Cc1cc(Nc2ccccc2)nc(N)n1 | 7.42% (inactive) |
| CCC(CC)c1nnc(NC(=O)c2nn(C)c(=O)c3ccccc23)s1 | -3.83% (inactive) |
| COC(=O)c1ccccc1NC(=O)C1CCN(S(=O)(=O)c2cc(OC)ccc2OC)CC1 | -2.41% (inactive) |
| O=S(=O)(c1ccc(Cl)cc1)c1nc(-c2ccco2)oc1N1CCCCC1 | 3.16% (inactive) |
| Cc1ccc2sc(N(CCN(C)C)C(=O)/C=C/c3cccs3)nc2c1C | -8.25% (inactive) |
| O=C(Cc1nn[nH]n1)NCCC1=CCCCC1 | -1.06% (inactive) |
| Cc1ccc(C(=O)N2CCC(n3nccc3NC(=O)Nc3cccc(F)c3)CC2)cn1 | -3.88% (inactive) |
